Structures can show the parent of a compound that is named as a salt.
How the values were obtained:
Settings in all cases: incubation time: 27 h, anaerobic, 37 °C;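 for the amine columns active = adjusted P below 0.05 in both replicates with a change the same way and a mean fold change under 0.8 or over 1.25; inactive = the rest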
[1] = test system: Clostridium sporogenes DSM 1664; assay: growth (OD595) fold change vs plate DMSO controls (fold change (ratio)); higher = more growth
Outline: (§1)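 Shaken 96-well cultures in mGAM, grown anaerobically for 27 h at 37 °C, were read at 595 nm. OD came from blank-subtracted readings, corrected for background with 20 µM compound solutions in water and scaled by a calibration factor of 5. Growth is the fold change versus the plate's median DMSO control. Values average 2 biological replicates, and any fold change above 1.5 is NA.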

Escherichia coli IAI1 [2] = assay: as above
Outline: as §1

[3] = test system: Klebsiella aerogenes DSM 30053; assay: as above
Outline: as §1

[4] = test system: Ruminococcus gnavus DSM 108212; assay: as above
Outline: as §1

[5] = test system: Klebsiella aerogenes DSM 30053; assay: fold change of Histamine concentration vs plate DMSO controls (fold change (ratio)); higher = more amine produced, active = hit call of the paper (significant change in both replicates, either direction)
Outline: (§2)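 Using LC–triple-quadrupole MS with dynamic MRM, amines were quantified against external calibration curves and corrected for drift within each batch. Samples were whole anaerobic mGAM cultures of four gut strains, grown 27 h at 37 °C from OD 0.1 before 1:1 dilution, extracted with cold acetonitrile/methanol containing 0.1% formic acid and centrifuged. Compounds were present at 20 µM final (sweeteners at 50 µM final). The numbers are fold changes versus plate DMSO controls, each the mean of 2 biological replicates.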

[6] = test system: Clostridium sporogenes DSM 1664; assay: fold change of Tryptamine concentration vs plate DMSO controls (fold change (ratio)); higher = more amine produced, active = hit call of the paper (significant change in both replicates, either direction)
Outline: as §2

[7] = test system: Ruminococcus gnavus DSM 108212; assay: as above
Outline: as §2

Escherichia coli IAI1 [8] = assay: fold change of Putrescine concentration vs plate DMSO controls (fold change (ratio)); higher = more amine produced, active = hit call of the paper (significant change in both replicates, either direction)
Outline: as §2

[9] = test system: Klebsiella aerogenes DSM 30053; assay: as above
Outline: as §2

Escherichia coli IAI1 [10] = assay: fold change of Cadaverine concentration vs plate DMSO controls (fold change (ratio)); higher = more amine produced, active = hit call of the paper (significant change in both replicates, either direction)
Outline: as §2

[11] = test system: Klebsiella aerogenes DSM 30053; assay: as above
Outline: as §2

[12] = test system: Ruminococcus gnavus DSM 108212; assay: fold change of 2-Phenylethylamine concentration vs plate DMSO controls (fold change (ratio)); higher = more amine produced, active = hit call of the paper (significant change in both replicates, either direction)
Outline: as §2

SMILES | growth [1] | growth (Escherichia coli IAI1 [2]) | growth [3] | growth [4] | fold change of Histamine concentration [5] | fold change of Tryptamine concentration [6] | fold change of Tryptamine concentration [7] | fold change of Putrescine concentration (Escherichia coli IAI1 [8]) | fold change of Putrescine concentration [9] | fold change of Cadaverine concentration (Escherichia coli IAI1 [10]) | fold change of Cadaverine concentration [11] | fold change of 2-Phenylethylamine concentration [12]
O=C1CN(/N=C/c2ccc(-c3ccc([N+](=O)[O-])cc3)o2)C(=O)N1 [Dantrolene sodium salt] (20 µM) | 1.04 | 0.986 | 0.993 | 0.79 | 0.984 (inactive) | 0.968 (inactive) | 1.01 (inactive) | 0.991 (inactive) | 0.979 (inactive) | 1.06 (inactive) | 0.99 (inactive) | 0.939 (inactive)
CN1c2cc(O)c(N=NC(N)=O)cc2CC1S(=O)(=O)O (stereo not drawn) [Carbazochrome sodium sulfonate] (20 µM) | 1.05 | 1.01 | 1.04 | 0.901 | 1.06 (inactive) | 0.976 (inactive) | 1.08 (inactive) | 1.01 (inactive) | 0.905 (inactive) | 0.975 (inactive) | 1.2 (inactive) | 1.21 (inactive)
CC/C=C(\C(=O)N[C@@H]1C(=O)N2C(C(=O)OCOC(=O)C(C)(C)C)=C(COC(N)=O)CS[C@H]12)c1csc(N)n1 [Cefcapene pivoxil hydrochloride monohydrate] (20 µM) | 0.716 | 0.786 | 1.07 | – | 0.95 (inactive) | 1.1 (inactive) | 1.02 (inactive) | 0.961 (inactive) | 0.964 (inactive) | 1.06 (inactive) | 1.03 (inactive) | 1.01 (inactive)
C[C@H]1COc2c(N3CCN(C)CC3)c(F)cc3c(=O)c(C(=O)O)cn1c23 [Levofloxacin] (20 µM) | 0.012 | 0.012 | 0.11 | – | 0.107 (active) | 0.0435 (active) | 0.755 (active) | 0.521 (active) | 0.657 (active) | 0.226 (active) | 0.953 (inactive) | 0.823 (inactive)
Nc1ncn(C2OC(CO)C(O)C2O)c(=O)n1 (stereo not drawn) [Azacytidine-5] (20 µM) | 1.02 | 0.811 | 0.974 | – | 1.03 (inactive) | 0.953 (inactive) | 0.881 (inactive) | 0.794 (inactive) | 1.01 (inactive) | 1.72 (active) | 0.985 (inactive) | 0.935 (inactive)
CN(C)CCCSC(=N)N [Dimaprit dihydrochloride] (20 µM) | 1.04 | 1.04 | 1.02 | 1.03 | 0.939 (inactive) | 0.955 (inactive) | 1.07 (inactive) | 1 (inactive) | 0.996 (inactive) | 0.998 (inactive) | 0.993 (inactive) | 1.07 (inactive)
CC(C)(C)CC(C)(C)c1ccc(OCCOCC[N+](C)(C)Cc2ccccc2)cc1 [Benzethonium chloride] (20 µM) | 0.869 | 0.964 | 1.02 | – | 1.07 (inactive) | 0.956 (inactive) | 0.866 (inactive) | 0.975 (inactive) | 1.01 (inactive) | 1.02 (inactive) | 0.988 (inactive) | 0.895 (inactive)
C/C(=C\C(=O)OCCCCCCCCC(=O)O)C[C@@H]1OC[C@H](C[C@@H]2O[C@H]2[C@@H](C)[C@H](C)O)[C@@H](O)[C@H]1O [Mupirocin] (20 µM) | 0.909 | 0.423 | 0.631 | 0.934 | 0.384 (active) | 0.968 (inactive) | 1.04 (inactive) | 0.182 (active) | 0.7 (active) | 0.209 (active) | 0.763 (active) | 0.957 (inactive)
CNc1ncnc2c1ncn2[C@@H]1O[C@H](CO)[C@@H](O)[C@H]1O [N6-methyladenosine] (20 µM) | 1.05 | 0.994 | 1.02 | 0.955 | 1.03 (inactive) | 1.03 (inactive) | 1.04 (inactive) | 1 (inactive) | 0.992 (inactive) | 0.987 (inactive) | 1 (inactive) | 1.01 (inactive)
CCC(C)(C)C(=O)O[C@H]1C[C@@H](C)C=C2C=C[C@H](C)[C@H](CC[C@@H]3C[C@@H](O)CC(=O)O3)[C@H]21 [Simvastatin] (20 µM) | 1.01 | 1.05 | 1.25 | – | 0.919 (inactive) | 0.967 (inactive) | 0.995 (inactive) | 1 (inactive) | 1.03 (inactive) | 1 (inactive) | 1.03 (inactive) | 0.991 (inactive)
COc1cc(Cc2cnc(N)nc2N)cc(OC)c1OC [Trimethoprim] (20 µM) | 1.03 | 0.272 | 0.472 | – | 0.522 (active) | 0.974 (inactive) | 0.895 (inactive) | 0.829 (inactive) | 1.22 (inactive) | 1.78 (active) | 1 (inactive) | 0.84 (inactive)
CO/N=C(\C(=O)N[C@@H]1C(=O)N2C(C(=O)OC(C)OC(C)=O)=C(COC(N)=O)CS[C@H]12)c1ccco1 (stereo partly drawn) [Cefuroxime axetil] (20 µM) | 0.673 | 1.18 | 1.1 | – | 0.905 (inactive) | 1.03 (inactive) | 0.936 (inactive) | 0.933 (inactive) | 1.05 (inactive) | 1.27 (active) | 1.02 (inactive) | 0.94 (inactive)
CCN(CC)CCNC(C(=O)OCCC(C)C)c1ccccc1 (stereo not drawn) [Camylofine chlorhydrate] (20 µM) | 1.11 | 0.997 | 1.02 | 0.857 | 1.04 (inactive) | 0.953 (inactive) | 0.943 (inactive) | 0.998 (inactive) | 1 (inactive) | 0.985 (inactive) | 0.988 (inactive) | 0.94 (inactive)
NC(=O)c1cc[n+](CC2=C(C(=O)[O-])N3C(=O)[C@@H](NC(=O)[C@@H](c4ccccc4)S(=O)(=O)O)[C@H]3SC2)cc1 [Cefsulodin sodium salt] (20 µM) | 0.613 | 0.995 | 1.02 | – | 1 (inactive) | 0.876 (inactive) | 0.796 (active) | 0.97 (inactive) | 1.01 (inactive) | 1.07 (inactive) | 1 (inactive) | 0.886 (inactive)
CS(=O)(=O)Nc1ccc([N+](=O)[O-])cc1Oc1ccccc1 [Nimesulide] (20 µM) | 1.01 | 0.991 | 1.03 | – | 1.07 (inactive) | 0.973 (inactive) | 0.972 (inactive) | 1.01 (inactive) | 1.01 (inactive) | 1 (inactive) | 0.991 (inactive) | 0.905 (inactive)
CCN(CC)CC#CCOC(=O)C(O)(c1ccccc1)C1CCCCC1 (stereo not drawn) [Oxybutynin chloride] (20 µM) | 1.01 | 0.971 | 1 | 0.917 | 1.01 (inactive) | 1.01 (inactive) | 0.977 (inactive) | 1.01 (inactive) | 1.02 (inactive) | 0.909 (inactive) | 1.01 (inactive) | 1.01 (inactive)
CC(=O)O[C@H]1C[C@@H]2CC[C@@H]3[C@H](CC[C@@]4(C)[C@H]3C[C@H]([N+]3(C)CCCCC3)[C@@H]4OC(C)=O)[C@@]2(C)C[C@@H]1N1CCCCC1 [Vecuronium bromide] (20 µM) | 0.99 | 0.99 | 1.01 | 0.872 | 1.04 (inactive) | 1.01 (inactive) | 0.967 (inactive) | 0.872 (inactive) | 1 (inactive) | 0.992 (inactive) | 0.992 (inactive) | 1.03 (inactive)
O=C1CN(/N=C/c2ccc([N+](=O)[O-])o2)C(=O)N1 [Nitrofurantoin] (20 µM) | 1.01 | 0.997 | 0.868 | – | 1.07 (inactive) | 0.931 (inactive) | 0.808 (inactive) | 0.729 (active) | 0.962 (inactive) | 1.81 (active) | 0.997 (inactive) | 0.923 (inactive)
CO[C@@]1(NC(=O)CSCC#N)C(=O)N2C(C(=O)O)=C(CSc3nnnn3C)CS[C@@H]21 [Cefmetazole sodium salt] (20 µM) | 0 | 0.0115 | 1.16 | – | 1.12 (inactive) | 0.0521 (active) | 0.978 (inactive) | 0.284 (active) | 1.05 (inactive) | 0.941 (inactive) | 1.03 (inactive) | 1.13 (inactive)
C/C=C(/C(=C/C)c1ccc(O)cc1)c1ccc(O)cc1 [Dienestrol] (20 µM) | 1.09 | 1.01 | 1.04 | – | 1.02 (inactive) | 0.782 (inactive) | 0.285 (active) | 1.06 (inactive) | 0.995 (inactive) | 1.02 (inactive) | 1.03 (inactive) | 0.344 (inactive)
COc1ccc(CC2c3cc(OC)c(OC)cc3CC[N+]2(C)CCC(=O)OCCCCCOC(=O)CC[N+]2(C)CCc3cc(OC)c(OC)cc3C2Cc2ccc(OC)c(OC)c2)cc1OC (stereo not drawn) [Atracurium besylate] (20 µM) | 0.945 | 1.13 | 0.964 | 1.13 | 1.01 (inactive) | 1.15 (inactive) | 1.1 (inactive) | 1.09 (inactive) | 0.953 (inactive) | 1 (inactive) | 1.03 (inactive) | 1.05 (inactive)
CC(C)(c1cc(Br)c(O)c(Br)c1)c1cc(Br)c(O)c(Br)c1 (20 µM) | 0 | 1.04 | 1.05 | – | 0.929 (inactive) | 0.0166 (active) | 0.366 (active) | 0.967 (inactive) | 1.01 (inactive) | 0.996 (inactive) | 1.04 (inactive) | 0.404 (inactive)
CC[N+](C)(CC)CCC[n+]1c(-c2ccccc2)c2cc(N)ccc2c2ccc(N)cc21 [Propidium iodide] (20 µM) | 1.18 | 1.07 | 1.08 | – | 1.07 (inactive) | 1.07 (inactive) | 1.05 (inactive) | 0.99 (inactive) | 1 (inactive) | 1 (inactive) | 0.999 (inactive) | 1.08 (inactive)
Clc1cc(Cl)c(OCC#CI)cc1Cl [Haloprogin] (20 µM) | 0.986 | 0.942 | 0.967 | – | 1.01 (inactive) | 0.977 (inactive) | 0.777 (inactive) | 1.09 (inactive) | 0.953 (inactive) | 1.04 (inactive) | 0.987 (inactive) | 0.861 (inactive)

Reference: the supplement of paper PMC12494721
